Results from PubChem BioAssay (NCI).
This is part of a sample that, as a whole, favours compounds with a hit. Of some 79,000 tested, about 15% had one in any assay. Active and inactive are the calls of the source. Cut-off read from the data, not from the text of the source: active = growth inhibition above about 70%; inactive = the rest.

How the values were obtained:
[1] = NCI Yeast Anticancer Drug Screen. Data for the rad52 strain (AID 147);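 note: 0% = growth of vehicle-treated control cultures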; details: S. cerevisiae rad52 mutant growth inhibition, hits give high values
How it was run: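 Genetically altered yeast (DNA damage repair defect) treated with compound; inhibition calculated relative to vehicle.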

[2] = NCI Yeast Anticancer Drug Screen. Data for the wt1 strain (AID 149);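 note: 0% = growth of vehicle-treated wt1 cultures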; details: S. cerevisiae wt1 strain (SPY 50644) growth inhibition, hits give high values
How it was run: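 Yeast wt1 strain exposed to compounds; growth inhibition measured relative to vehicle-treated controls.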

[3] = NCI Yeast Anticancer Drug Screen. Data for the rad50EPP+ strain (AID 151);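 note: 0% = growth of vehicle-treated control cultures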; details: S. cerevisiae rad50 mutant strain, hits give high values
How it was run: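 Strain rad50EPP+; compound exposure; % growth inhibition vs vehicle.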

[4] = NCI Yeast Anticancer Drug Screen. Data for the mgt1 strain (AID 153); details: S. cerevisiae mgt1 mutant growth inhibition, hits give high values
How it was run: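 Read-out: yeast growth inhibition vs vehicle control. Strain mgt1, drawn from a panel altered in DNA damage repair or cell cycle control.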

[5] = NCI Yeast Anticancer Drug Screen. Data for the rad50 strain (AID 155);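 note: 0% = growth of vehicle-only cultures of the same strain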; details: S. cerevisiae rad50 strain growth inhibition, hits give high values
How it was run: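 Yeast carrying a defined DNA repair defect were exposed to test compounds, and growth was compared with vehicle-treated controls to give percent inhibition.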

[6] = NCI Yeast Anticancer Drug Screen. Data for the mec2-1 strain (AID 157); details: S. cerevisiae mec2-1 strain, hits give high values
How it was run: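 Cells of the genetically defined mec2-1 yeast strain are incubated with test compound. Inhibition of growth is calculated against vehicle-treated controls.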

[7] = NCI Yeast Anticancer Drug Screen. Data for the rad14 strain (AID 159);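 note: 0% = growth of vehicle-treated control cultures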; details: S. cerevisiae rad14 strain growth inhibition, hits give high values
How it was run: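 Yeast cells carrying a defined DNA-repair defect were exposed to compounds, and growth inhibition was calculated relative to vehicle-treated control cultures.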

[8] = NCI Yeast Anticancer Drug Screen. Data for the sgs1 mgt1 strain (AID 161);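 note: 0% = growth of cultures given vehicle only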; details: S. cerevisiae sgs1 mgt1 strain, hits give high values
How it was run: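 Mutant yeast exposed to compound; growth scored against vehicle-only wells.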

[9] = NCI Yeast Anticancer Drug Screen. Data for the CLN2oe strain (AID 163);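 note: 0% = growth of vehicle-only control cultures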; details: S. cerevisiae CLN2oe strain, hits give high values
How it was run: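 Strain altered in cell-cycle control, incubated with compound; growth compared to solvent-treated controls.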

[10] = NCI Yeast Anticancer Drug Screen. Data for the cln2 rad14 strain (AID 165);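 note: 0% = growth equal to vehicle treated cultures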; details: S. cerevisiae cln2 rad14 strain, hits give high values
How it was run: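 The screen exposed genetically defined yeast (cln2 rad14) to test compounds and scored growth inhibition relative to vehicle-treated controls.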

[11] = NCI Yeast Anticancer Drug Screen. Data for the bub3 strain (AID 167); details: S. cerevisiae bub3 mutant strain, hits give high values
How it was run: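 Compounds were applied to a genetically altered yeast strain carrying a cell-cycle control defect. Growth inhibition was scored against vehicle-treated controls.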

[12] = NCI Yeast Anticancer Drug Screen. Data for the wt2 strain (AID 169);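 note: 0% = growth of vehicle-treated yeast cultures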; details: S. cerevisiae wt2 strain growth inhibition, hits give high values
How it was run: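 Steps: yeast strain treated with compound; growth recorded; inhibition calculated relative to cultures given vehicle alone.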

[13] = NCI Yeast Anticancer Drug Screen. Data for the mlh1 strain (AID 171);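 note: 0% = growth of vehicle-treated control cultures of the same strain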; details: S. cerevisiae mlh1 strain growth inhibition, hits give high values
How it was run: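 Yeast screen: mutant strain plus compound, growth scored against vehicle control wells.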

[14] = NCI Yeast Anticancer Drug Screen. Data for the mlh1 rad18 strain (AID 175); details: S. cerevisiae mlh1 rad18 strain growth inhibition, hits give high values
How it was run: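 Compound-treated yeast growth, normalised to vehicle controls. Strain bears defined DNA repair mutations.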

[15] = NCI Yeast Anticancer Drug Screen. Data for the rad18 strain (AID 177); details: S. cerevisiae rad18 mutant growth inhibition, hits give high values
How it was run: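 Inhibition values reflect reduced yeast growth compared with vehicle-treated controls, using a strain engineered with a DNA damage repair defect.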

[16] = at 5.0 µM (retest, dose inferred, filed as 0.5)
[17] = at 50.0 µM (retest, dose inferred, filed as 5.0)

Measured: growth inhibition

Cc1cccc(NC(=O)CBr)c1
active: [1]; at 11.0 µM 97% | [1]; at 33.0 µM 98% | [1]; at 100.0 µM 99% | [2]; at 11.0 µM 98% | [2]; at 33.0 µM 99% | [2]; at 100.0 µM 98% | [3]; at 33.0 µM 96% | [3]; at 100.0 µM 99% | [4]; at 11.0 µM 99% | [4]; at 33.0 µM 99% | [4]; at 100.0 µM 99% | [5]; at 3.7 µM 73% | [5]; at 11.0 µM 97% | [5]; at 33.0 µM 99% | [5]; [17] 99% | [5]; at 50.0 µM 99.2% | [5]; at 100.0 µM 99% | [6]; at 11.0 µM 98% | [6]; at 33.0 µM 99% | [6]; [17] 99% | [6]; at 50.0 µM 99.7% | [6]; at 100.0 µM 99% | [7]; at 11.0 µM 99% | [7]; at 33.0 µM 99% | [7]; at 100.0 µM 99% | [8]; [17] 99% | [8]; at 50.0 µM 99.2% | [9]; at 11.0 µM 96% | [9]; at 33.0 µM 98% | [9]; at 100.0 µM 98% | [10]; [17] 99% | [10]; at 50.0 µM 99.1% | [11]; at 11.0 µM 97% | [11]; at 33.0 µM 98% | [11]; [17] 98% | [11]; at 50.0 µM 99.6% | [11]; at 100.0 µM 99% | [12]; at 11.0 µM 98% | [12]; at 33.0 µM 99% | [12]; at 100.0 µM 99% | [13]; at 11.0 µM 99% | [13]; at 33.0 µM 99% | [13]; at 100.0 µM 99% | [14]; [17] 99% | [14]; at 50.0 µM 99.3% | [15]; at 11.0 µM 97% | [15]; at 33.0 µM 99% | [15]; at 100.0 µM 99%
inactive: [1]; at 1.2 µM 3% | [1]; at 3.7 µM 41% | [2]; at 1.2 µM 1% | [2]; at 3.7 µM 24% | [3]; at 1.2 µM -10% | [3]; at 3.7 µM -3% | [3]; at 11.0 µM 26% | [4]; at 1.2 µM -2% | [4]; at 3.7 µM 22% | [5]; at 1.2 µM 6% | [5]; [16] 21% | [6]; at 1.2 µM 7% | [6]; at 3.7 µM 44% | [6]; [16] 1% | [7]; at 1.2 µM -27% | [7]; at 3.7 µM 57% | [8]; [16] 49% | [9]; at 1.2 µM 2% | [9]; at 3.7 µM 22% | [10]; [16] 34% | [11]; at 1.2 µM 13% | [11]; at 3.7 µM 58% | [11]; [16] 63% | [12]; at 1.2 µM 1% | [12]; at 3.7 µM 33% | [13]; at 1.2 µM -2% | [13]; at 3.7 µM 46% | [14]; [16] 45% | [15]; at 1.2 µM 5% | [15]; at 3.7 µM 39%

CCOP(=O)(CC(C)P(=O)(OCC)OCC)OCC.C[CH2][Sn]([Cl])([Cl])[CH2]C (stereo unspecified)
inactive: [1]; at 1.2 µM -4% | [1]; at 3.7 µM -1% | [1]; at 11.0 µM 19% | [2]; at 1.2 µM 0% | [2]; at 3.7 µM 3% | [2]; at 11.0 µM 12% | [3]; at 1.2 µM -1% | [3]; at 3.7 µM 1% | [3]; at 11.0 µM 5% | [3]; at 33.0 µM 4% | [3]; at 100.0 µM 4% | [4]; at 1.2 µM -3% | [4]; at 3.7 µM -1% | [4]; at 11.0 µM 4% | [4]; at 33.0 µM 67% | [5]; at 1.2 µM -7% | [5]; at 3.7 µM -15% | [5]; [16] 16% | [5]; at 11.0 µM -2% | [5]; [17] 14% | [6]; at 1.2 µM 1% | [6]; at 3.7 µM 4% | [6]; [16] 1% | [6]; at 11.0 µM 14% | [6]; at 33.0 µM 69% | [6]; [17] 18% | [7]; at 1.2 µM -3% | [7]; at 3.7 µM 1% | [7]; at 11.0 µM 4% | [7]; at 33.0 µM 19% | [8]; [16] 11% | [8]; [17] 4% | [8]; at 50.0 µM 68.2% | [9]; at 1.2 µM -6% | [9]; at 3.7 µM -5% | [9]; at 11.0 µM 7% | [10]; [16] 6% | [10]; [17] 52% | [10]; at 50.0 µM 50.1% | [11]; at 1.2 µM -2% | [11]; at 3.7 µM 1% | [11]; [16] -9% | [11]; at 11.0 µM 5% | [11]; at 33.0 µM 55% | [11]; [17] 53% | [12]; at 1.2 µM -1% | [12]; at 3.7 µM -2% | [12]; at 11.0 µM 2% | [13]; at 1.2 µM 0% | [13]; at 3.7 µM 2% | [13]; at 11.0 µM 8% | [13]; at 33.0 µM 69% | [14]; [16] -2% | [14]; [17] 28% | [14]; at 50.0 µM 62.7% | [15]; at 1.2 µM -2% | [15]; at 3.7 µM 4% | [15]; at 11.0 µM 24%
active: [1]; at 33.0 µM 79% | [1]; at 100.0 µM 94% | [2]; at 33.0 µM 76% | [2]; at 100.0 µM 93% | [4]; at 100.0 µM 95% | [5]; at 33.0 µM 71% | [5]; at 50.0 µM 82.7% | [5]; at 100.0 µM 92% | [6]; at 50.0 µM 85.4% | [6]; at 100.0 µM 93% | [7]; at 100.0 µM 76% | [9]; at 33.0 µM 72% | [9]; at 100.0 µM 93% | [11]; at 50.0 µM 84.1% | [11]; at 100.0 µM 91% | [12]; at 33.0 µM 76% | [12]; at 100.0 µM 94% | [13]; at 100.0 µM 95% | [15]; at 33.0 µM 75% | [15]; at 100.0 µM 92%
